The list is not random: actives were taken first. Their share in the collection is about 5.2%.
PfM18AAP inh = blocks P. falciparum M18 aspartyl aminopeptidase; recombinant PfM18AAP, H-Glu-NHMec fluorogenic cleavage; AID 1822; 290,000 compounds, 1.2% hits; inhibition, % at 7.35 µM;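 active = inhibition above the campaign mean inhibition over all tested compounds plus 3 SD, cut at about 28% in these data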
A3G deaminase = APOBEC3G (human) deaminase inhibition; Q9HC16; recombinant A3G, ssDNA deamination FAM/TAMRA fluorescence; inhibition, % at 20 µM; 330,000 compounds, 0.28% hits; AID 493012;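 active = inhibition of at least 40% at 20 µM, with no more than 30% in the related APOBEC3A deaminase screen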
ALR H2O2 inh = inhibitors of human sulfhydryl oxidase ALR; purified ALR, DTT oxidation, H2O2 HRP-luminol luminescence; P55789; inhibition, % (test concentration not listed); 290,000 compounds, 3.8% hits;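 active = mean replicate inhibition above about 79%, with every replicate also reaching it, limit read from the data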
A3A deaminase = blocks human APOBEC3A ssDNA deamination; P31941; recombinant A3A, FAM/TAMRA ssDNA deamination fluorescence; inhibition, % at 20 µM; 330,000 compounds, 0.41% hits; AID 493011;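 active = at least 40% inhibition at 20 µM here, with at most 30% in a related deaminase screen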
CendR NRP1 mod = alters CendR peptide binding to human NRP-1 | O14786 | FAM-RPARPAR peptide binding to NRP-1, fluorescence polarization | inhibition, % at 25 µM | 360,000 compounds, 0.85% hits;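 active = inhibition or corrected inhibition above about 18%, plus a signal ratio from 0.5 to 1.5, limit read from the data, passing the limit was not always enough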
Target sequence (O14786 whole entry, looked up): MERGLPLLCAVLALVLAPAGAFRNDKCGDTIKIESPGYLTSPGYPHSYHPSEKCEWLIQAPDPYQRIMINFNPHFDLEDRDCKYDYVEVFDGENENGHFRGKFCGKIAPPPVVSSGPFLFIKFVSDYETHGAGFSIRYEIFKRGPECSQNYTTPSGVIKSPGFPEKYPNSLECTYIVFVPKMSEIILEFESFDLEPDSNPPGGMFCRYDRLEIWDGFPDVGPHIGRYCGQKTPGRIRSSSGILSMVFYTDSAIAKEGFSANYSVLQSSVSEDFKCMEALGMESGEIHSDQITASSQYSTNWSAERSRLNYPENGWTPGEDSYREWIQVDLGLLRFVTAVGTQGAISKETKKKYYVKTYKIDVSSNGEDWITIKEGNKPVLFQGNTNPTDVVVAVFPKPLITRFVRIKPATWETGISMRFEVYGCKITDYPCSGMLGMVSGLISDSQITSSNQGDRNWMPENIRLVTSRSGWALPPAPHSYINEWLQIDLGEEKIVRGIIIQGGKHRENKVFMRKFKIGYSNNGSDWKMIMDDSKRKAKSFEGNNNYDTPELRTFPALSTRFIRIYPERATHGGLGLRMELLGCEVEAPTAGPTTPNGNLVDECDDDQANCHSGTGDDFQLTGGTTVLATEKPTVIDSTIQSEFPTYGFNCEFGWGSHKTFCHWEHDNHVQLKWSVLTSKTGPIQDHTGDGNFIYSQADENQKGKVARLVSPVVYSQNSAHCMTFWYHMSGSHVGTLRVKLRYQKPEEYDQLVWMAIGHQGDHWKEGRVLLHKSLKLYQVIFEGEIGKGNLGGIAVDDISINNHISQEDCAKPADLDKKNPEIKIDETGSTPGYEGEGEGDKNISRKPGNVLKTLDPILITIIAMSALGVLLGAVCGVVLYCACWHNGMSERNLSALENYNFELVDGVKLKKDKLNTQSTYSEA
Yeast superoxide = yeast age-related superoxide inhibition as caloric restriction mimetic. S. cerevisiae aged cells, superoxide DHE fluorescence; hits give low values. superoxide response (% of plate mean), % at 10 µM. 330,000 compounds, 0.18% hits;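 active = superoxide response under a set limit, about three screen SD below normal, cut at about 65% in these data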;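 also: yeast aged for seven days with compound at 30 °C before DHE staining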
Large screens that a line does not name were inactive.

CCN(CC)C(=N)/C(C#N)=N/Nc1ccccc1	ALR H2O2 inh 87
Cc1cc(C)cc(NC(=O)CSc2nc(=O)n(CCCN3CCOCC3)c3c2CCCC3)c1	ALR H2O2 inh 96 (no result: PfM18AAP inh)
Cc1ccc[n+](CC(=O)Nc2ccc(N(C)C)cc2)c1	ALR H2O2 inh 100
COc1cc(O)c(C(CCN2CCCCC2)c2ccc(N(C)C)cc2)c(OC)c1 (stereo not given)	ALR H2O2 inh 98 (no result: PfM18AAP inh)
O=C(O)c1cccc(Nc2nc(Nc3ccccc3)nc(N3CCCC3)n2)c1	ALR H2O2 inh 94.5
[O-][n+]1c2c(c3c4non(O)c4ccc31)CCCC2	ALR H2O2 inh 94
O=C(C1CCOCC1)N1CCCC(N2CCN(c3cccc(Cl)c3)CC2)C1 (stereo not given)	none
O=C(NCCCN1CCCC1)c1ccc2c(c1)N(Cc1cccc(Cl)c1)C(=O)c1ccccc1S2=O (stereo not given)	none
Cc1ccc(NC2CCCN(C(=O)c3ccc(C)c(N4CCNC4=O)c3)C2)cc1C (stereo not given)	ALR H2O2 inh 93
C/C(=N\OCC(=O)Nc1cc(C)cc(C)c1)c1ccc2c(c1)OCCO2	none (no result: ALR H2O2 inh)
COc1ccccc1NC(=O)c1ccc(N)cc1	none
Cn1nccc1C(=O)c1ccc(Cl)cc1	none
Cc1nc(SCc2ccc(C(=O)O)cc2)nc2c1CCCC2	ALR H2O2 inh 96, CendR NRP1 mod 42
CC1=C(C(=O)NC2CC(C)(C)Cc3c2cnn3-c2cccc(F)c2)OCCO1 (stereo not given)	ALR H2O2 inh 97
Nc1ccc(N=Nc2ccccc2)cc1[N+](=O)[O-]	CendR NRP1 mod 23 (no result: PfM18AAP inh, A3G deaminase, ALR H2O2 inh, A3A deaminase, Yeast superoxide)
CCCCCc1c(-c2cccc(Cl)c2)ncn1CCc1ccccc1OC	CendR NRP1 mod 23 (no result: PfM18AAP inh, A3G deaminase, ALR H2O2 inh, A3A deaminase, Yeast superoxide)
CC(C)c1cc(C(=O)N/N=C/c2ccco2)n[nH]1	ALR H2O2 inh 83.2
CC1CCCCC12NC(=O)N(CC(=O)N1CCc3ccccc3C1)C2=O (stereo not given)	none (no result: PfM18AAP inh, ALR H2O2 inh, Yeast superoxide)
CCC(CC)c1nnc(NC(=O)c2cc(C(=O)OC)cc([N+](=O)[O-])c2)s1	PfM18AAP inh 29.7
O=C(/C=C/c1ccco1)Nc1sc2c(c1C(=O)O)CCC2	ALR H2O2 inh 98
CC1=NOC(=O)/C1=C/c1ccc(O)c(Cl)c1	none (no result: ALR H2O2 inh)
O=C(CCCSc1nc2ccccc2[nH]1)NC1CCCCC1	none
CCS(=O)CCSc1nc2ccccc2s1 (stereo not given)	ALR H2O2 inh 99.3
CCCC[C@@H]1CCCO[C@@](C(=O)NCc2ccc(C)o2)(C(F)(F)F)C1	ALR H2O2 inh 90 (no result: PfM18AAP inh, Yeast superoxide)
CCN(CCNS(=O)(=O)c1ccc2[nH]c(=O)sc2c1)c1ccccc1	ALR H2O2 inh 98.2
c1ccc2c3n(nc2c1)CCCO3	CendR NRP1 mod 32 (no result: PfM18AAP inh)
O=C(COc1ccccc1Cl)NC(=O)NC1CCCC1	none
CCCc1cc(=O)[nH]c(SCC(=O)NC(=O)c2ccccc2)n1	none
O=C(O)c1cc(=O)c2c(OCC(O)COc3cccc4oc(C(=O)O)cc(=O)c34)cccc2o1	none (no result: A3G deaminase, ALR H2O2 inh, A3A deaminase, Yeast superoxide)
CCOc1ccccc1NC(=O)C(OC(=O)c1cnc(C)cn1)c1ccccc1 (stereo not given)	none (no result: PfM18AAP inh, A3G deaminase, ALR H2O2 inh, A3A deaminase, Yeast superoxide)
CCCn1c(N)c(C(=O)CN(C)CC(=O)Nc2ccccc2CC)c(=O)[nH]c1=O	none (no result: PfM18AAP inh)
O=C(c1ccco1)N1CCN(S(=O)(=O)c2cccc(C(F)(F)F)c2)CC1	none
CCOC(=O)C1=CCN(S(=O)(=O)c2ccc(C)cc2)C1c1ccc(C(C)C)cc1 (stereo not given)	CendR NRP1 mod 28 (no result: PfM18AAP inh, A3G deaminase, ALR H2O2 inh, A3A deaminase, Yeast superoxide)
Oc1ccccc1-c1ccn[nH]1	CendR NRP1 mod 32 (no result: PfM18AAP inh)
c1ccc2c3c([nH]c2c1)-c1[nH]ncc1CC3	ALR H2O2 inh 98
Cc1nn(C)c(C)c1NC(=O)CSc1nnc(C)n1-c1ccccc1	none
O=C(CSc1ccccc1)Nc1ccc(N2CCN(c3ccccc3)CC2)c(F)c1	ALR H2O2 inh 100
O=C(COc1ccc2ccccc2c1)N1CCN(c2ccccc2)CC1	none (no result: PfM18AAP inh)
Cc1cc(Cl)ccc1OCCCC(=O)NO	ALR H2O2 inh 99
c1ccc(-c2nc(CSc3nnc(-c4cccs4)o3)cs2)cc1	ALR H2O2 inh 98.0
COc1ccc(-c2cc(C(=O)NC3=NCCS3)c3ccccc3n2)cc1OC	ALR H2O2 inh 98
COc1cccc(NC(=O)CN(C)C(=O)C(CCSC)NC(=O)c2ccco2)c1 (stereo not given)	CendR NRP1 mod 18 (no result: PfM18AAP inh, ALR H2O2 inh)
CC(=O)Nc1nc(-c2ccc(-c3ccccc3)cc2)cs1	CendR NRP1 mod 21 (no result: PfM18AAP inh, A3G deaminase, ALR H2O2 inh, A3A deaminase, Yeast superoxide)
CCOC(=O)c1sc(N/N=C/c2cccc(C)c2)nc1C	none
O=C(NCc1ccccc1)c1cc(S(=O)(=O)N2CCC3(CC2)OCCO3)ccc1F	none
Cc1ccccc1-n1ncc2c1CC(C)(C)CC2NC(=O)CSc1ccncc1 (stereo not given)	none
COc1ccc(-c2[nH]ncc2CN(C)C(C)c2cccs2)c(F)c1 (stereo not given)	none
C#CCOCCOCCOCCNc1nc(N2CCN(C(=O)[C@H](C(C)C)n3cc(CCO)nn3)CC2)nc(N2CCN(C(=O)[C@H](Cc3ccc(O)cc3)n3cc(CCO)nn3)CC2)n1	CendR NRP1 mod 28.8 (no result: PfM18AAP inh, A3G deaminase, ALR H2O2 inh, A3A deaminase, Yeast superoxide)
S=c1[nH]nc(-c2ccc3ccccc3n2)o1	ALR H2O2 inh 91
Nc1ccc(OCCc2ccccc2)cc1	none
COc1ccc(C(N)CCc2ccco2)cc1 (stereo not given)	ALR H2O2 inh 99
CC(C)(C)NC(=O)COC(=O)c1ccccc1Oc1ccccc1	none
COCC(=O)Nc1ccc(N2CCN(c3ccccc3)CC2)c(F)c1	none
CC(=O)Nc1ccc(NC(=O)COC(=O)Cc2c[nH]c3ccccc23)cc1	ALR H2O2 inh 83
Cc1cc(NC(=O)c2ccccc2)no1	none
O=c1[nH]cnc2nc(-c3ccccc3)c(-c3ccccc3)nc12	none
C#CCNC(=O)C1=C[C@@H](C2CCCCC2)C[C@@H](OCc2ccc(CO)cc2)O1	CendR NRP1 mod 28 (no result: Yeast superoxide)
CCN1CCN(S(=O)(=O)c2cc(OCC(=O)NC3CCCCC3)c(C)cc2Cl)CC1	none
COc1ccc(NC(=O)c2ccc(OCC3CCCO3)cc2)cc1Cl (stereo not given)	none (no result: PfM18AAP inh, ALR H2O2 inh, Yeast superoxide)
OCCNc1nc(Nc2ccccc2O)nc(N2CCCC2)n1	ALR H2O2 inh inconclusive (no result: PfM18AAP inh)
COc1ccc(CCNC(=O)CS(=O)Cc2nc(-c3ccc(C)cc3)oc2C)cc1OC (stereo not given)	ALR H2O2 inh 99
Cc1cc(C(=O)N2CCCC(N3CCN(c4ccc(F)cc4)CC3)C2)no1 (stereo not given)	none
COc1ccc(C(=O)Nc2cc(C(F)(F)F)ccc2-n2cncn2)cc1	none
COc1cccc(C=O)c1OCCCOc1cccc2cccnc12	ALR H2O2 inh 97
Cc1ccc(NC2CCCN(C(=O)C3CCCC3)C2)cc1C (stereo not given)	ALR H2O2 inh 99
Cc1cc(C)nc(SCc2csc(N)n2)n1	none (no result: ALR H2O2 inh)
CCCCN(C(=N)N1CCCCC1)c1nc(C)c([N+](=O)[O-])c(=O)[nH]1	none
N#C/C(=N\Nc1cccc([N+](=O)[O-])c1)C(=O)c1ccc(Br)cc1	none
COc1ccc(C)cc1NC(=O)CCN1CCN(c2ccccc2)CC1	ALR H2O2 inh 95
